The text below walks through data of PubChem BioAssay (NCI).

About 83,000 compounds went through this panel and 20% of them were active in at least one assay; those are over-represented in the sample as a whole.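 Cells were grown in 96-well plates and exposed to the test compound at a single concentration for 48 hours; results are reported as percent growth, with values below 10 considered active.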 Active and inactive are the calls of the source.

The assay deals with U251 CNS. Kind of assay: NCI-60 one-dose screen, 48 h (100 = growth as untreated, 0 = no growth, -100 = all killed). The conditions noted are these: 10 µM unless noted. Here is the method:
Growth inhibition of the U251 human tumor cell line is measured as a screen for anti-cancer activity. Cells are grown in 96 well plates and exposed to the test compound for 48 hours. Compounds are tested at a single concentration, which is 10^-5 M for most compounds. The reported endpoint is percent growth (GI% or GIPRCNT), where numbers from 0 - 100% represent growth inhibition, and numbers from -100% - 0 represent cell death. For example, a value of 40 represents 60% growth inhibition. A value of 0 means no net growth occurred over the course of the experiment. A value of -40 indicates 40% of cells at the beginning of the experiment died by the end of the experiment. A value of -100 means all cells are dead at the end of the experiment.
NCI-60 Human Tumor Cell Lines Screen was performed using the standard one-dose NCI protocol, which is described in more detail at https://dtp.cancer.gov/discovery_development/nci-60/default.htm.
Compounds with GIPRCNT values below 10 were considered active. Activity score was based on GIPRCNT using the following formula: […]
Score is 0 for GIPRCNT values of 100 or above, 50 for GIPRCNT values of 0, and 100 for GIPRCNT values of -100.
`NCCCNc1nc2ccccc2c2c(=O)c3cc(F)ccc3sc12`: the growth is -56.1% (active).
With `COc1cc(C2CC(c3ccc(Nc4nc(NCCO)nc(N5CCOCC5)n4)cc3)=NN2c2cc(Cl)cc(Cl)c2)cc(OC)c1OC` (stereo not given), the growth is 47.7% (inactive).
The figure for `CC(C)C[C@H](C(=O)N[C@@H](C)C(N)=O)N1CC=CCN(O)S1(=O)=O` is 107% [5 µM] (inactive); for `FC(F)(F)c1cccc(Nc2nc(-c3ccccc3)nc3ncccc23)c1` it is 58.3% (inactive); for `COc1ccc(-c2cn[nH]c2-c2cc(OC)c(OC)c(OC)c2)cc1OCc1ccccc1` it is 12% (inactive).
The figure for `CCCCCCC(O)(c1ccc(F)cc1)C(CN1CCOCC1)c1ccccc1` (stereo not given) is 28% (inactive); for `O=C1/C(=C/c2ccc(O)cc2)COc2ccc(O)cc21` it is 80% (inactive).
The figure for `O=S(=O)(Nc1ncccn1)c1ccc(NC2Nc3nc4ccccc4nc3S2)cc1` (stereo not given) is 103% (inactive).
Regarding `O=C(Nc1ccc(Cl)cc1)c1cc2ccccc2cc1OP(=O)(O)O`, the growth is 18.8% (inactive).
The figure for `CCCCc1ccc(NS(=O)(=O)c2cc3c4c(c2)CCN4C(=O)CC3)cc1` is 11% (inactive); for `COc1ccc(CCN2C(=O)CCSC2=S)cc1OC` it is 97.2% (inactive); for `COc1ccc(Cn2c(Br)c3c(c2-c2cc(OC)c(OC)c(OC)c2)CCc2sc(NC(=O)c4ccc(OC)cc4)nc2-3)cc1` it is 98.6% (inactive).
Under `COc1ccc(Cn2c(Br)c3c(c2-c2cc(OC)c(OC)c(OC)c2)CCc2sc(NC(C)=O)nc2-3)cc1` stands 39.2% (inactive); under `COc1ccc(N)c(-c2cc3c(c4c2[nH]c2ccc(OC)cc24)CCCC3)c1`, 74.3% (inactive); under `NC1C(N)C(N)C1N` (stereo not given), 101% (inactive).
Under `COc1ccc(-c2nsc3c2NC(=O)CC3c2ccc3c(c2)OCCO3)cc1` (stereo not given) stands 24.3% (inactive); under `Cc1ccc(Cc2cnc(NC(=O)CN3C(=O)/C(=C\c4ccccc4)SC3=S)s2)cc1`, 94.8% (inactive).
Regarding `COC(=O)/C(=C\c1c(C)[nH]c2ccccc12)S(=O)(=O)c1ccccc1`, the growth was 25.7% (inactive).
For `CC[C@H](C)[C@@H](C(=O)OC)n1cc(CNC(=O)[C@@H](Cc2ccccc2)NC(=O)OCc2ccccc2)nn1`, the growth was 91.5% (inactive).
The figure for `COc1ccccc1CNC(=O)C1c2ccccc2C(=O)N(CC(C)C)C1c1cccs1` (stereo not given) is 49.7% (inactive).
The figure for `COC(=O)C1=C(C)NC(C)=C(C(=O)OC)C(N2C(=O)CCC2=O)C1` (stereo not given) is 87.7% (inactive); for `O=C(Nc1ccc(F)cc1F)c1cc(Cl)ccc1O` it is 3.34% (active); for `CCOC(=O)C1=C(C)c2ccc(OC)c(OC)c2C1` it is 90.4% (inactive).
For the compound `CCOC(=O)c1cc2c(n1Cc1cc(OC)c(OC)c(OC)c1)-c1oncc1CCC2`, the growth is 25.3% (inactive).
Under `COc1cc(/C=C2\Oc3cc(OCCCN4CCCC4)ccc3C2=O)cc(OC)c1` stands 18.3% (inactive); under `CCOC(=O)C1=C(C)N=c2s/c(=C\c3cc(Cl)ccc3O)c(=O)n2C1c1ccc(OC)cc1` (stereo not given), 85.4% (inactive).
The figure for `COc1ccc2sc3c(NCCCN)nc4ccccc4c3c(=O)c2c1` is -58.1% (active).
Consider `O=c1oc2ccc(Cl)cc2c(=O)n1-c1ccc(F)cc1F`, for which the growth is 7.08% (active).
Take `O=c1nc2sc3nc4ccccc4cc3cc-2s1`: the growth was 115% (inactive).
Under `C=C1C(=O)O[C@H]2[C@H]1CC/C(COC(=O)/C=C\C(=O)O)=C\CC[C@@]1(C)O[C@@H]21` stands 108% (inactive); under `C#CCn1cc(C=C2C(=O)N(C)C(=O)N(C)C2=O)c2cc(Cl)ccc21`, 113% (inactive); under `Cc1nc2ccccc2c(/C=C/c2ccc(F)cc2)c1C(N)=O`, 98.1% (inactive).
The figure for `COc1cc(/C(C#N)=C/c2nc3c(N4CCOCC4)nc(Cl)nc3n2C)cc(OC)c1OC` is 8.74% (active); for `FC(F)(F)c1cccc(CNC2CCN(CCc3ccccc3)CC2)c1` it is 77.4% (inactive); for `CC[C@]1(O)C[C@@H]2CN(CCc3c([nH]c4ccccc34)[C@@](C(=O)OC)(c3cc4c(cc3OC)N(C)[C@H]3[C@@](O)(C(=O)OC)[C@H](OC(=O)CCCBr)[C@]5(CC)C=CCN6CC[C@]43[C@@H]65)C2)C1` it is 13.5% (inactive).
Under `O=C1C(=O)c2c(ccc3ccccc23)-c2ccccc21` stands 1.64% (active); under `COc1ccc(-n2c(C(O)c3ccccc3)n[nH]c2=S)cc1` (stereo not given), 91.2% (inactive); under `CCOc1cccc(/C=N\Nc2nc(=O)cc(C(=O)OC)s2)c1O`, 57.6% (inactive).
As for `Nc1no[n+]([O-])c1-c1nnc2c(n1)-c1ccccc1C2=O`, the growth was 88% (inactive).
Under `Cn1cc([C@@H]2Nc3ccc4[nH]ncc4c3[C@H]3[C@H]4CCC(C4)[C@H]32)c(C(F)(F)F)n1` stands 42.5% (inactive).
